The source made the active and inactive calls. The calls were made as follows: active = hit-call score of the fitted dose curve at least 0.9, where 1 is the maximum; inactive = score below 0.9.
read-out: Monocyte Chemoattractant Protein-1 (MCP1), CCL2 (gene 6347); test: BSK_LPS_MCP1: BioMAP Diversity Plus: LPS Assay for Monocyte Chemoattractant Protein-1 (MCP1) Biomarker Activity (AID 2283081); conditions: primary human HUVEC with PBMC; actives raise or lower the signal;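 as to AC50: co-culture stimulated with LPS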
Description: BSK_LPS is a cell-based, multiplexed-readout assay that uses umbilical vein endothelium and peripheral blood mononuclear cells, a human vascular primary cell co-culture, with measurements taken at 24 hours after chemical dosing in a 96-well plate.BSK_LPS_MCP1 is an assay component measured in the BSK_LPS assay. It measures MCP-1 antibody related to regulation of gene expression using ELISA technology.Data from the assay component BSK_LPS_MCP1 was analyzed into 1 assay endpoint. This assay endpoint, BSK_LPS_MCP1, was analyzed with bidirectional fitting relative to DMSO as the negative control and baseline of activity. Using a type of binding reporter, gain or loss-of-signal activity can be used to understand changes in the signaling as they relate to the gene CCL2. Furthermore, this assay endpoint can be referred to as a primary readout, because this assay has produced multiple assay endpoints where this one serves a signaling function. To generalize the intended target to other relatable targets, this assay endpoint is annotated to the cytokine intended target family, where the subfamily is chemotactic factor.
The levels of cell surface (or secreted, indicated by the prefix "s") biomarker endpoints were measured by ELISA. Overt cytotoxicity to cells in confluent adherent cultures (all systems other than the BT system) was assessed by measuring total protein levels using sulforhodamine B (SRB) staining in parallel cultures at the time of biomarker measurements, indicated as SRB endpoints. For proliferation assays for adherent cell types, individual cell types are cultured at sub-confluence and relative cell numbers quantified by SRB staining at time points optimized for each system (48 h: 3C and CASM3C systems; 72 h: BT and HDF3CGF systems; 96 h: SAg system). SRB was performed by staining cells with 0.1% SRB after fixation with 10% TCA and reading wells at 560 nm.Viability and proliferation of PBMC (T cells) was quantified by Alamar Blue reduction for the SAg and BT systems. For PBMC viability (referred to as PBMC Cytotoxicity within the assay endpoint names), cells were plated (75,000/well in a 96-well plate) and then chemical samples added for 1 h before addition of activators, SEB and TSST-1 (20 ng/mL final concentration each). Cells were incubated for 90 h. Then, Alamar Blue (20 uL/well) (Invitrogen, Cat DAL1100) was added for 6 h, and the plates were read with a fluorescence microplate reader at 546/580 nm (excitation/emission). For PBMC proliferation, cells were plated and activated as above but incubated for only 16 h prior to addition of Alamar Blue. Plates were read after 6 h.

Compound | outcome | AC50
CCCC(=O)OCCC(C)C | inactive | 
Cc1oc2c(NC(=O)c3c(Cl)cccc3Cl)cccc2c1C(C)(C)O | inactive | 
CC(O)CC(C)(C)O (stereo not given) | inactive | 
CCCCCCCCCC(=O)O | inactive | 
Cc1ncc(CO)c(CO)c1O | inactive | 
C[C@]12CC[C@@H]3c4ccc(O)cc4CC[C@H]3[C@@H]1CC[C@H]2O |  | 14.1 µM (active)
COCC(C)OCC(C)OCC(C)O (stereo not given) | inactive | 
CCCCOC(=O)CC(CC(=O)OCCCC)(OC(C)=O)C(=O)OCCCC | inactive | 
COc1cc(C(=O)NC2CCN(C)CC2)ccc1Nc1ncc2c(n1)N(C1CCCC1)CC(F)(F)C(=O)N2C |  | 11.7 µM (active)
C[C@]12CC[C@@H]3c4ccc(O)cc4CC[C@H]3[C@@H]1CCC2=O | inactive | 
O=C(OCCCCCCOC(=O)c1ccccc1)c1ccccc1 | inactive | 
CO[C@H]1/C=C/O[C@@]2(C)Oc3c(C)c(O)c4c(O)c(c(/C=N/N5CCN(C)CC5)c(O)c4c3C2=O)NC(=O)/C(C)=C\C=C\[C@H](C)[C@H](O)[C@@H](C)[C@@H](O)[C@@H](C)[C@H](OC(C)=O)[C@@H]1C | inactive | 
Clc1cc(Cl)c2c(c1)N=C1CCCCCN1C2 | inactive | 
Clc1ccccc1C(c1ccccc1)(c1ccccc1)n1ccnc1 |  | 29.7 µM (active)
Cc1cc2c(cc1C(F)(F)F)N(C(=O)Nc1ccc(Oc3cccnc3C)nc1)CC2 | inactive | 
CCCCCCCCOC(=O)c1cc(O)c(O)c(O)c1 |  | 26.7 µM (active)
CN(C)C(=O)C1(N2CCCCC2)CCN(CC[C@@]2(c3ccc(Cl)c(Cl)c3)CN(C(=O)c3ccccc3)CCO2)CC1 |  | 25.2 µM (active)
CN(C)c1ccc(C(=C2C=CC(=[N+](C)C)C=C2)c2ccc(N(C)C)cc2)cc1 |  | 0.269 µM (active)
CC1(C)NC(=O)N(c2ccc([N+](=O)[O-])c(C(F)(F)F)c2)C1=O | inactive | 
CCCCCCCCN(C)CCCCCCCC | inactive | 

Compound | outcome | AC50
CN1C(=O)CC[C@H]1c1cccnc1 | inactive | 
O=C(Nc1ccc(Cl)cc1)Nc1ccc(Cl)c(Cl)c1 |  | 3.51 µM (active)
O=C1c2ccccc2C(=O)N1CCc1noc(-c2ccc(CN3CCCCCC3)s2)n1 | inactive | 
Cc1cccc2ccccc12 | inactive | 
CCO[Si](CCCNC(N)=O)(OCC)OCC | inactive | 
Cc1cn([C@H]2C[C@H](N=[N+]=[N-])[C@@H](CO)O2)c(=O)[nH]c1=O | inactive | 
CCCCCCCCCCCC[N+](C)(C)C |  | 25.5 µM (active)
CCCCCCCCOc1ccc(C(=O)c2ccccc2)c(O)c1 | inactive | 
CCN(Cc1cccc(S(=O)(=O)O)c1)c1ccc(C(=C2C=CC(=[N+](CC)Cc3cccc(S(=O)(=O)O)c3)C=C2)c2ccccc2S(=O)(=O)[O-])cc1 | inactive | 
O=C(O)c1ccccc1C(=O)OCc1ccccc1 | inactive | 
CC(C)(C)c1csc(-c2cc3cc(OCc4ccccc4CC(=O)O)ccc3o2)n1 |  | 22.6 µM (active)
Oc1ccccc1 | inactive | 
c1ccc2ccccc2c1 | inactive | 
CCCCCCCCCCCO | inactive | 
O=c1[nH]sc2ccccc12 |  | 17.6 µM (active)
CN1C(=O)N(c2ccccc2Br)Cc2cnc(Nc3ccc4c(c3)OCC(CO)O4)nc21 (stereo not given) |  | 5.19 µM (active)
CC1=CC(=O)/C(=C(/C)O)C(=O)O1 | inactive | 
Cc1ccc2oc(CN(Cc3ccccc3)C(=O)Nc3c(F)cc(F)cc3F)c(-c3ccc(Cl)cc3)c2c1 | inactive | 
c1ccc(C[n+]2cccc3ccccc32)cc1 | inactive | 
CCN(Cc1cccnc1)C(=O)c1cccc(Cl)c1[C@]1(C)C(=O)N(Cc2ccc(OC)cc2OC)c2ccc(Cl)cc21 |  | 8.28 µM (active)
